This passage reports composite z-score and z-score results from PubChem BioAssay.

The subject of assay [1] is Human papillomavirus type 1a protein E7 (residues 44-93). In words: HPV1a E7 fragment binders on microarrays, primary screen, biochemical, small-molecule microarray, residues 44-93, 635 nm fluorescence (AID 1108).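 Also: E7 fragment applied at 1 µg/mL in TBST for 1 h at 4 C; score combines spot fluorescence with its signal to noise ratio.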 The conditions noted are these: small-molecule microarray binding, fluorescence 635 nm; higher = more signal.
Assay [2] in a line: modulators of HCV replicon luciferase signal, primary screen, HCV replication inhibitor project, Huh7 cells, luciferase reporter (AID 1109).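 Also: huh7 hepatoma cells harbouring a luciferase neomycin HCV replicon reporter; luciferase luminescence as measure of HCV replicon replication; test concentration not given here.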 The settings on record: 48 h, higher = more signal.
Assay [3] has as its target Left-right determination factor 2 (Homo sapiens) (UniProt O00292). In words: LEFTY2 binders on small-molecule microarrays, primary screen, biochemical, small-molecule microarray, 635 nm fluorescence scan (AID 1110). The settings on record: LEFTY2 binding, higher = more signal.
Assay [4] has as its target Calmodulin-1 (Homo sapiens) (UniProt P0DP23). In words: CALM1 binders on microarrays, EGTA buffer, profiling panel, biochemical, small-molecule microarray, Cy5-labelled CALM1 (AID 1111).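 Also: labelled calmodulin applied in Tris saline Tween buffer holding calcium plus EGTA and DTT.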 The settings on record: Cy5-CALM1 binding fluorescence, higher = more signal.
Assay [5] has the same target. In words: calcium-bound CALM1 binders on microarrays, profiling panel, artefact control for SMM control-protein annotation, biochemical, small-molecule microarray, Cy5-labelled CALM1, plus calcium (AID 1112).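 Also: score merges spot fluorescence with signal to noise from triplicate slides.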 The settings on record: Cy5-CALM1 binding fluorescence, higher = more signal.
Assay [6] is described as follows: small-molecule microarray binders of probe aWnt5a, primary screen, biochemical, biotinylated probe, 635/667 nm fluorescence (AID 1113).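 Also: score merges 667 nm fluorescence intensity with signal-to-noise per printed feature.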 The conditions noted are these: higher = more signal.
Assay [7] can be described thus: small-molecule microarray binders of probe aShh, primary screen, biochemical, biotinylated probe, 635/667 nm fluorescence (AID 1114).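 Also: probe is biotin-labelled aShh protein from a stem cell growth factor screen; measures binding of labelled protein to compounds printed on the slide; score merges feature fluorescence at 667 nm with signal-to-noise.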 The settings on record: higher = more signal.
A short description of assay [8]: small-molecule microarray binders of probe aNog, primary screen, biochemical, biotinylated probe, 635/667 nm fluorescence (AID 1115).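 Also: probe is biotinylated aNog protein used at 0.15 µg/mL for 1 h at 4 C; z-score combines 667 nm fluorescence of each spot with its signal to noise.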 The settings on record: higher = more signal.
Assay [9] concerns the target Torsin-1A-interacting protein 1 (Homo sapiens) (UniProt Q5JTV8). In words: LAP1 binders from COS7 cell lysate, primary screen, small-molecule microarray, 635/667 nm fluorescence (AID 1116). The conditions noted are these: COS7-hLAP1 lysate binding, 635 nm fluorescence, higher = more signal.
The target of assay [10] is Alpha-bungarotoxin (Bungarus multicinctus) (UniProt P60615). In words: alpha-bungarotoxin binders on microarray, profiling panel, artefact control for SMM control protein annotation, biochemical, small-molecule microarray, Alexa647 label, 635/667 nm fluorescence (AID 1117). The settings on record: alpha-BTX-A647 binding fluorescence, higher = more signal.
Sequence of Alpha-bungarotoxin (Bungarus multicinctus) (P60615 whole entry, looked up): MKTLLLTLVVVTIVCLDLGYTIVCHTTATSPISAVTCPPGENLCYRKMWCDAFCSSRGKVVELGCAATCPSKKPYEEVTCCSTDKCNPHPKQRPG

Sequence of Left-right determination factor 2 (Homo sapiens) (O00292 whole entry, looked up): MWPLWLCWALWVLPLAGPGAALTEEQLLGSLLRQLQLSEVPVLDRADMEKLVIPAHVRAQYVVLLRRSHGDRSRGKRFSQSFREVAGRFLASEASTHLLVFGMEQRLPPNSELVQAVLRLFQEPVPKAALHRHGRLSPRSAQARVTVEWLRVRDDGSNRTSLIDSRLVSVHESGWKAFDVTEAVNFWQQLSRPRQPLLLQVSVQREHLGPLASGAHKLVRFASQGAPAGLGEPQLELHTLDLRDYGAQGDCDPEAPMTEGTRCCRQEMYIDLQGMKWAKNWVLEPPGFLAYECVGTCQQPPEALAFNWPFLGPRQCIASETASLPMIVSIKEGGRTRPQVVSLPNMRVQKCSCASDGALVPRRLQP
Sequence of Torsin-1A-interacting protein 1 (Homo sapiens) (Q5JTV8 whole entry, looked up): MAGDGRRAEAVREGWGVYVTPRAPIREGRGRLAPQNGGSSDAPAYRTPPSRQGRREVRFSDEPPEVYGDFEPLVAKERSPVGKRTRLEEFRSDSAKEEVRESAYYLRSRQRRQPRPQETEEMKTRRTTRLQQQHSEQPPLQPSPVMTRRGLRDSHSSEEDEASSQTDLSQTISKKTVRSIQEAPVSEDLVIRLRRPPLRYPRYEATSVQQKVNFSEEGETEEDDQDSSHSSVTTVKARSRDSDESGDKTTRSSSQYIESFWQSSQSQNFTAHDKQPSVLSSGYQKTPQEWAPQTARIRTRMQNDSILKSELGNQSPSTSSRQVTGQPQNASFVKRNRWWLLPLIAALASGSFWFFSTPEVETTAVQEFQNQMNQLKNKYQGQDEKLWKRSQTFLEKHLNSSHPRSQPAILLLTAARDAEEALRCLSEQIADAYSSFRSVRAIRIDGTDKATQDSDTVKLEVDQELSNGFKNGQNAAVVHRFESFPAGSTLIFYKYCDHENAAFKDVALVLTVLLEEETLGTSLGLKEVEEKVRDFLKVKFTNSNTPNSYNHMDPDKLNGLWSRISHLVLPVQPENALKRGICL

With `CCCC[C@H]1OB(O)C[C@H]2C1=C(COc1ccccc1)C[C@H]1C(=O)N(Cc3ccccc3)C(=O)[C@H]12`, the composite z-score in assay [1] is 1.38; in [3], 0.377; in assay [4], 0.324; in assay [5], -0.774; in assay [6], -0.176; in [7], -0.0709. For the same compound, the composite z-score in assay [8] was -0.273; in assay [9] it was -0.0868; in [10], 1.04. Further, the z-score in assay [2] is -1.72.
With `Cc1ccc(S[C@]2(C(=O)NCC(F)(F)F)CC(=O)N(C3Cc4ccccc4C3)[C@@H]2c2ccc(CO)cc2I)cc1`, the composite z-score in assay [1] was -0.263; in assay [3] it was -1.56; in assay [4] it was -0.0026; in assay [5] it was 0.994; in assay [6] it was -0.184; in assay [7] it was -0.197. The composite z-score was 2.14 in assay [8], 0.265 in assay [9] and 0.918 in assay [10]. Further, in assay [2], the z-score was -1.55.
In the case of `CN(C)CCCC[C@@H]1NC(=O)[C@@H]2C[C@H](C(=O)NCc3ccc(F)cc3)[C@H](c3cccc(OCCO)c3)N2C1=O`, the composite z-score in assay [1] is 1.17; in [3], 0.748; in [4] it was 0.337; in [5] it was 0.136; in [6], -0.1; in [7], 0.207. Moreover, the composite z-score in assay [8] was -0.399; in assay [9], 1.07; in assay [10], 0.356. Moreover, in [2], the z-score was 0.679.
As to `CC1CC/C=C\[C@H]2OC34C=CCN(Cn5nnc6ccccc65)C(=O)[C@H]3N(CCCO)C(=O)[C@@H]4C2C(=O)O1` (stereo not given in full), the composite z-score in assay [1] is -0.311; in [3], -1.28; in assay [4], -0.484; in [5], 0.25; in assay [6], -0.228; in assay [7], 0.0121. In addition, the composite z-score in assay [8] was -0.201; in [9], 0.479; in [10], -0.744. In assay [2], this compound yielded a z-score of -0.486.
With `O=C(NCc1ccccc1)[C@@H]1c2ccccc2C(=O)N(Cc2cc(F)cc(C(F)(F)F)c2)[C@H]1c1ccc(CO)cc1`, the composite z-score in [1] was 1.44; in assay [3], -0.244; in assay [4] it was -0.174; in [5], -0.707; in assay [6] it was -0.096; in assay [7] it was 0.163. In addition, the composite z-score in assay [8] was -0.339; in [9], 1.15; in [10] it was 0.258. The same compound gave a z-score in [2] of -0.132.
Regarding `COCCOC(=O)N1C(=O)[C@@]2(c3cc(C#CCC(C(=O)OC)C(=O)OC)ccc31)[C@H](c1ccccc1OCCO)N1[C@H](c3ccccc3)[C@H](c3ccccc3)OC(=O)[C@H]1[C@@H]2C(=O)Nc1nc2ccccc2s1`, the composite z-score in assay [1] is 0.678; in assay [3], 0.691; in [4], 1.29; in [5], 0.522; in assay [6] it was -0.0134; in [7], -0.0146. Moreover, the composite z-score in assay [8] was 0.185; in [9] it was 1.99; in assay [10] it was 2.06. The same compound returned a z-score in [2] of -1.11.
For `CC(C)NC(=O)[C@@]1(c2ccc([N+](=O)[O-])cc2)CC(=O)N(C(C)C)[C@@H]1c1ccc(CO)cc1`, the composite z-score was 0.559 in assay [1]; -1.86 in [3]; -0.678 in assay [4]; -0.56 in assay [5]; -0.197 in assay [6]; 0.0899 in [7]. The composite z-score in assay [8] is -0.311; in assay [9], -0.534; in assay [10], -0.125. The z-score in assay [2] is -0.176.
As to `CCCNC(=O)[C@@]1(C)c2ccccc2C(=O)N(Cc2cc(F)cc(C(F)(F)F)c2)[C@H]1c1ccc(CO)cc1`, the composite z-score was 0.843 in assay [1]; -0.742 in [3]; 0.685 in assay [4]; 0.499 in [5]; -0.0405 in [6]; 0.0469 in [7]. In addition, the composite z-score in assay [8] is 1.03; in [9] it was 0.296; in [10], -0.0457. The z-score in [2] is -0.372.
`C=C[C@H](C)[C@H](O)c1ccc(OCCO)cc1`: the composite z-score is -2.7 in [1]; -1.42 in assay [3]; -0.215 in [4]; 0.486 in [5]; -0.139 in assay [6]; -0.108 in assay [7]. In addition, the results for the composite z-score in assay [8], in assay [9] and in [10] were -0.278, -1.26 and -1.27, respectively. Moreover, the z-score in assay [2] was -1.54.
For `CN1C(=O)C2C(C1=O)C1C=C(c3ccc(CO)cc3)C2C(C2CC2)N1Cc1cc2c(cc1Br)OCO2` (stereo not given), the composite z-score is 1.36 in assay [1]; 0.72 in assay [3]; 1.68 in assay [4]; 0.6 in assay [5]; -0.027 in assay [6]; -0.0866 in assay [7]. Besides, the composite z-score in assay [8] was determined as 1.04; in [9], 2.24; in assay [10], 1.73. The z-score in assay [2] is -1.11.
Consider `C=C(/C(=C/C[C@@H](OC(C)=O)c1ccc(CO)o1)c1cnc2ccccc2c1)C(C)C`, for which the composite z-score in [1] is 1.09; in [3], 1.06; in [4] it was 0.384; in assay [5], -1.12; in assay [6] it was -0.0346; in assay [7], 0.123. For the same compound, the composite z-score in [8] was found to be 0.153; in [9], 1.24; in assay [10], 0.818. Moreover, the z-score in [2] is -2.37.
For the compound `C=C(CCCC)C(=O)CC[C@H](OC(=O)c1ccccc1-c1ccccc1C(=O)O)c1ccc(CO)o1`, the composite z-score in assay [1] is 1.42; in [3], 0.645; in assay [4] it was 0.856; in assay [5], -0.771; in [6] it was -0.0458; in assay [7], -0.108. Also, the composite z-score in assay [8] amounted to 0.238; in assay [9], 0.876; in assay [10] it was 1.65. The z-score in [2] was -0.872.
In the case of `CC(C)(C)OC(=O)CC[C@@]1(C(N)=O)N=C(c2ccc(OCCCO)cc2)O[C@@H]1c1ccccc1N=[N+]=[N-]`, the composite z-score in assay [1] was 1.2; in [3], -0.038; in assay [4], 1.03; in assay [5], 0.774; in assay [6] it was -0.0125; in assay [7], 0.0796. The figures for the composite z-score in assay [8], in assay [9] and in assay [10] were -0.504, 1.12 and 1.22, respectively. Further, in assay [2], the z-score came out at 3.02.
